Experiment [1] can be described thus: qHTS drug screen for cell cycle checkpoint inhibitors in PARPi-resistant BRCA-mutant ovarian cancer cell lines. (AID 1963452). The conditions noted are these: PEO1/OlaR viability, CellTiter-Glo luminescence, 96 h; for Z-AUC: stronger effect = lower value. Put shortly:
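PEO1, PEO4 and PEO1/OlaR ovarian cancer cells, 600 per well, exposed 96 h at 37C to a dilution series. Viability read by CellTiter-Glo luminescence, normalized to DMSO and empty wells; activity summarized as Z-AUC.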

Experiment [2] can be described thus: qHTS profiling for inhibitors of Plasmodium falciparum proliferation (AID 504749; active = well fitted inhibition curve with a large enough effect;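 as to activity, negative = inhibition: 0% = DMSO vehicle and full inhibition = artemisinin control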; as to all read-outs here: nearly all actives have a fitted effect of over 60% in size). The conditions noted are these: P. falciparum in erythrocytes, SYBR Green DNA, 72 h; for activity, negative = inhibition: at 28.7 µM (top of the series). Put shortly: (§1)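 P. falciparum-infected erythrocytes (0.3% parasitemia, 2.5% hematocrit final) were exposed to compounds for 72 h at 37 C in 5% CO2, then lysed with SYBR Green buffer overnight at room temperature; parasite DNA fluorescence was normalized to artemisinin and DMSO controls.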
A general note: qHTS replaces the single test concentration by a dilution series.

The subject of experiment [3] is 7G8. The description is as above. As to conditions: P. falciparum in erythrocytes, SYBR Green DNA, 72 h; series mostly up to 28.7 µM. Put shortly:
as §1

Experiment [4] is described as follows: qHTS for identification of novel therapeutic agents for treatment of microphthalmiaassociated transcription factor (MiT) renal cell carcinoma (RCC) (AID 1963991). The conditions noted are these: CellTiter-Glo, 48 h; for z-score: stronger effect = lower value; for Potency: active = Z-AUC below -0.8 in all three lines. Put shortly:
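Curves over 11 concentrations were fitted to CellTiter-Glo luminescence, scaled between empty wells (0%) and DMSO (100%) viability. Cells were UOK109, UOK124 and UOK145 TFE3-fusion RCC lines at 500/well, exposed 48 hours at 37 C.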

Experiment [5] has as its system 3D7. The experiment is described as follows: qHTS profiling for inhibitors of Plasmodium falciparum proliferation (AID 504749). Also: nearly all actives have a fitted effect of over 60% in size.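 As to activity, negative = inhibition: 0% = DMSO vehicle and full inhibition = artemisinin control.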 As to conditions: P. falciparum in erythrocytes, SYBR Green DNA, 72 h; series mostly up to 28.7 µM. Put shortly:
as §1

[6] abbreviates: measured here: PEO1 parental Z-AUC.
[7] abbreviates: TFE3-RCC UOK109 viability, measured here: UOK109 Z-AUC.
The mark [8] stands for this setting: TFE3-RCC viability, measured here: UOK124 Z-AUC.
The mark [9] stands for this setting: TFE3-RCC viability, measured here: UOK145 Z-AUC.

Results filed as inconclusive are left out. Activity calls are given as the source filed them. Unless noted, calls follow the shape of the full dose curve.
Potency is read from the fitted curve at half-maximal effect.

As for `CC1=C(/C=C/C(C)=C/C=C/C(C)=C/C(=O)Nc2ccc(O)cc2)C(C)(C)CCC1`, the Z-AUC in experiment [1] was 0.685 (inactive); in experiment [1] (setting [6]) it was 0.437; in experiment [1] (measured here: PEO4 Z-AUC) it was 0.121. The Potency in experiment [2] (parasite line A) was 11.2 µM (active); in experiment [2] (parasite line B), 10 µM (active); in experiment [3], 8.91 µM (active).
`NC[C@@H]1O[C@@H](O[C@H]2[C@@H](O)[C@H](O[C@@H]3[C@@H](O)[C@@H](N)C[C@H](N)[C@H]3O[C@H]3O[C@H](CN)[C@@H](O)[C@@H](O)[C@H]3N)O[C@H]2CO)[C@H](N)[C@@H](O)[C@@H]1O`: the z-score in experiment [4] (setting [7]) worked out at 1.35; in experiment [4] (setting [8]) it was 0.643; in experiment [4] (setting [9]), 1.63.
As to `O=C(CCc1ccc(O)cc1)c1c(O)cc(O)cc1O[C@@H]1O[C@H](CO)[C@H](O)[C@H](O)[C@H]1O`, the z-score in experiment [4] (setting [7]) is -0.101; in experiment [4] (setting [8]), 0.0784; in experiment [4] (setting [9]) it was -0.273.
Consider `CNC(=O)c1ccc2cc(C3(O)CCn4cncc43)ccc2c1` (stereo unspecified), for which the Z-AUC in experiment [1] was -0.914 (inactive); in experiment [1] (setting [6]), -0.347; in experiment [1] (measured here: PEO4 Z-AUC), -0.305. The z-score in experiment [4] (setting [7]) was determined as 0.41; in experiment [4] (setting [8]), 0.546; in experiment [4] (setting [9]), 0.539.
Turning to `COc1ccc2c3c1OC1C[C@@H](O)C=C[C@@]31CCN(C)C2` (stereo partly specified), the figures for the z-score in experiment [4] (setting [7]), in experiment [4] (setting [8]) and in experiment [4] (setting [9]) were 0.657, 0.378 and -0.117, respectively.
Regarding `O=C1c2ccccc2-[n+]2ccc3c([nH]c4ccccc43)c21`, the Z-AUC in experiment [1] was -1.18 (inactive); in experiment [1] (setting [6]), -1.75; in experiment [1] (measured here: PEO4 Z-AUC), -2.31. In addition, the Potency in experiment [4] (TFE3-RCC UOK109 viability) was 1.66 µM (active). For the same compound, the z-score is -1.69 in experiment [4] (setting [7]), -2.04 in experiment [4] (setting [8]) and -1.7 in experiment [4] (setting [9]).
`COc1cc2nc(-c3ccc(N4CCN(C)CC4)cc3)nc(NCCN3CCOCC3)c2cc1OC`: the Z-AUC in experiment [1] was -0.0476 (inactive); in experiment [1] (setting [6]) it was -0.00961; in experiment [1] (measured here: PEO4 Z-AUC) it was -0.573. In experiment [4] (TFE3-RCC UOK109 viability), the Potency is 1.18 µM (active). Further, the z-score in experiment [4] (setting [7]) was -1.15; in experiment [4] (setting [8]) it was -1.85; in experiment [4] (setting [9]) it was -1.4.
Turning to `CN(C)c1cc(NC(=O)CNC(C)(C)C)c(O)c2c1C[C@@H]1C[C@H]3[C@H](N(C)C)C(=O)C(C(N)=O)=C(O)[C@@]3(O)C(=O)C1=C2O`, the z-score is 1.85 in experiment [4] (setting [7]), 0.166 in experiment [4] (setting [8]) and 0.881 in experiment [4] (setting [9]).
Turning to `O=C(O)C(O)Cc1ccc(O)c(O)c1` (stereo unspecified), the Z-AUC was 0.82 (inactive) in experiment [1], 1.05 in experiment [1] (setting [6]) and 0.735 in experiment [1] (measured here: PEO4 Z-AUC). Besides, the z-score in experiment [4] (setting [7]) stood at 0.888; in experiment [4] (setting [8]), 1.07; in experiment [4] (setting [9]), 1.23.
For the compound `Nc1ncnc2c1ncn2[C@@H]1O[C@@H](CO)[C@H](O)[C@H]1O`, the z-score in experiment [4] (setting [7]) stood at 0.834; in experiment [4] (setting [8]) it was 0.529; in experiment [4] (setting [9]), 0.73.
For `OC[C@H]1O[C@@H](n2cnc3c2NC=NC[C@@H]3O)C[C@H]1O` the same measures were 0.518, 0.532 and 0.196.
For `Clc1ccc(-c2nc3sccn3c2C=NOCc2ccc(Cl)c(Cl)c2)cc1` the same measures were 0.77, 0.598 and 0.227.
Turning to `COC1CCC(N(C(=O)C2CCC(C)CC2)c2cc(C3=CCCCC3)sc2C(=O)O)CC1` (stereo unspecified), the values for the Z-AUC in experiment [1], in experiment [1] (setting [6]) and in experiment [1] (measured here: PEO4 Z-AUC) were -0.412 (inactive), -0.941 and -0.935, respectively. In addition, the z-score in experiment [4] (setting [7]) was found to be 0.459; in experiment [4] (setting [8]), 1.37; in experiment [4] (setting [9]), 0.333.
Turning to `O=C(OCC#CCSc1nnc(-c2cccc3ccccc23)o1)c1cc2ccccc2s1`, the values for the z-score in experiment [4] (setting [7]), in experiment [4] (setting [8]) and in experiment [4] (setting [9]) were 0.144, 0.66 and 0.162, respectively.
In the case of `Cc1cnc(C(=O)O)c[n+]1[O-]`, the Z-AUC in experiment [1] is -0.768 (inactive); in experiment [1] (setting [6]), -0.301; in experiment [1] (measured here: PEO4 Z-AUC), -0.6. The values for the z-score in experiment [4] (setting [7]), in experiment [4] (setting [8]) and in experiment [4] (setting [9]) were 1.58, 0.716 and 0.578, respectively. Moreover, the activity, negative = inhibition was -1.49% (inactive) in experiment [2] (parasite line A) and -8.14% (inactive) in experiment [2] (parasite line B). Besides, the compound was called inactive in experiment [5]. The Potency entry in experiment [3] was “inactive”.
As to `COc1ccc2cccc(CCNC(C)=O)c2c1`, the Z-AUC was -0.374 (inactive) in experiment [1], -0.478 in experiment [1] (setting [6]) and -0.326 in experiment [1] (measured here: PEO4 Z-AUC). Also, the z-score in experiment [4] (setting [7]) was found to be 0.892; in experiment [4] (setting [8]), 0.661; in experiment [4] (setting [9]), 0.732.
For the compound `O=C(NC1CCOCC1)c1ccc(-c2cc(-c3cn[nH]c3-c3ccccn3)ccn2)cc1`, the Z-AUC was 0.761 (inactive) in experiment [1], 0.819 in experiment [1] (setting [6]) and 0.929 in experiment [1] (measured here: PEO4 Z-AUC). Besides, the results for the z-score in experiment [4] (setting [7]), in experiment [4] (setting [8]) and in experiment [4] (setting [9]) were 0.905, 1.11 and 0.561, respectively.
Take `O=C(O)c1ccc(-c2c[nH]c3ncc(-c4ccccc4)cc23)cc1C1CCCC1`: the Z-AUC in experiment [1] is 0.296 (inactive); in experiment [1] (setting [6]) it was -0.104; in experiment [1] (measured here: PEO4 Z-AUC), 0.0769. For the same compound, the z-score came out at 1.28 in experiment [4] (setting [7]), 0.56 in experiment [4] (setting [8]) and 0.0409 in experiment [4] (setting [9]).
Take `C[C@H]1[C@H](NC(=O)C(=NOC(C)(C)C(=O)O)c2csc(N)n2)C(=O)N1S(=O)(=O)O`: the figures for the z-score in experiment [4] (setting [7]), in experiment [4] (setting [8]) and in experiment [4] (setting [9]) were 1.25, 0.648 and 1.65, respectively.
With `COc1ncc(-c2ccc3nccc(-c4ccnnc4)c3c2)cc1NS(=O)(=O)c1ccc(F)cc1F`, the Potency in experiment [1] was 0.174 µM (active); in experiment [4] (TFE3-RCC UOK109 viability) it was 33.2 µM (active). Besides, the Z-AUC in experiment [1] (setting [6]) is -2.06; in experiment [1] (measured here: PEO4 Z-AUC) it was -1.99. Moreover, the z-score is -3.1 in experiment [4] (setting [7]), -1.24 in experiment [4] (setting [8]) and -3.12 in experiment [4] (setting [9]).
With `COc1ccc(-c2nc(N3CCOCC3)c3sc(CN(C)c4ncc(C(=O)NO)cn4)cc3n2)cn1`, the Potency was 0.0616 µM (active) in experiment [1] and 0.0264 µM (active) in experiment [4] (TFE3-RCC UOK109 viability). Besides, the results for the Z-AUC in experiment [1] (setting [6]) and in experiment [1] (measured here: PEO4 Z-AUC) were -1.63 and -1.69, respectively. The z-score is -3.18 in experiment [4] (setting [7]), -4.67 in experiment [4] (setting [8]) and -3.65 in experiment [4] (setting [9]).
With `CC(C)n1nc(-c2ccc3oc(N)nc3c2)c2c(N)ncnc21`, the Potency was 0.871 µM (active) in experiment [1] and 0.0372 µM (active) in experiment [4] (TFE3-RCC UOK109 viability). Further, the figures for the Z-AUC in experiment [1] (setting [6]) and in experiment [1] (measured here: PEO4 Z-AUC) were -1.21 and -1.54, respectively. For the same compound, the z-score in experiment [4] (setting [7]) is -2.39; in experiment [4] (setting [8]), -2.58; in experiment [4] (setting [9]) it was -3.7.
As to `CC(=O)N[C@@H](CS)C(=O)O`, the Z-AUC in experiment [1] was 0.621 (inactive); in experiment [1] (setting [6]), 0.869; in experiment [1] (measured here: PEO4 Z-AUC), 0.504. Further, the figures for the activity, negative = inhibition in experiment [2] (parasite line A) and in experiment [2] (parasite line B) were -3.7% (inactive) and 16.4% (inactive), respectively. The outcome in experiment [5] was inactive. Moreover, the Potency entry in experiment [3] is “inactive”.

For the origin of these results see PubChem BioAssay (NCATS).
